Experimental data taken from ChEMBL document CHEMBL3988442, “University of Dundee, Small-Polar-MMV Screening Library” (2021).
For part of these data: Results with a measured potency or affinity are listed apart.

Legend:
Set-up in all cases: scale not given: direction of the effect not stated beside the values
[1] = target: Protein translocase subunit SecA (Escherichia coli (strain K12)) (UniProt P10408); test: Assay to Identify E. coli SecA ATPase Inhibitors; type: functional; conditions: 30 µM
Protein translocase subunit SecA (Escherichia coli (strain K12)), sequence (P10408 whole entry): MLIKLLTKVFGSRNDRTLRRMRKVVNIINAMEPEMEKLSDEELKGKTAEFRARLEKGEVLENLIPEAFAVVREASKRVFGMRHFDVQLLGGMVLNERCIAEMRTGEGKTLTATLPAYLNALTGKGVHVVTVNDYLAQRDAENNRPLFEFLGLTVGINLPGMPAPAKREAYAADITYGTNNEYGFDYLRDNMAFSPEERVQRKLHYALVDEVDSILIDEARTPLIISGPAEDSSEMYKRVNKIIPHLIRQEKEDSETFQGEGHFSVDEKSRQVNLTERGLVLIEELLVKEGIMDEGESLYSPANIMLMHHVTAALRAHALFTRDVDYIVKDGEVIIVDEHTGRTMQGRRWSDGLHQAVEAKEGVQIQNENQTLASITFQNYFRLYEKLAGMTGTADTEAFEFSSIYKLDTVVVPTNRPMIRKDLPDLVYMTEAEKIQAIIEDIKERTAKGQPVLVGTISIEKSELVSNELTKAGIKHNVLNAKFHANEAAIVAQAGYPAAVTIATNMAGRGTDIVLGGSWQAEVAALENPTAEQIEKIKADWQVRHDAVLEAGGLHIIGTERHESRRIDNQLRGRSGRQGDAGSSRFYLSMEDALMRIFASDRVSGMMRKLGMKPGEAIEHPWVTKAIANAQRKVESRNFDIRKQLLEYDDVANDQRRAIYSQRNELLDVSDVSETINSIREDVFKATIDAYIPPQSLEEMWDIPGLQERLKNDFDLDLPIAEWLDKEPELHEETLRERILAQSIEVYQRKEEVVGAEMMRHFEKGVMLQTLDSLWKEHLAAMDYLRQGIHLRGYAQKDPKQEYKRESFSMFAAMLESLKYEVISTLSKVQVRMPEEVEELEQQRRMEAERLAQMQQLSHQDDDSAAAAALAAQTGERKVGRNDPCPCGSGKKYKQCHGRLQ

[2] = target: T1, Ubiquitin-activating enzyme e1, putative (Leishmania donovani (strain BPK282A1)) (UniProt E9BSI1); test: Leishmania donovani Ubiquitin Activating Enzyme (LdE1); type: functional; conditions: 30 µM
T1 sequence (whole entry): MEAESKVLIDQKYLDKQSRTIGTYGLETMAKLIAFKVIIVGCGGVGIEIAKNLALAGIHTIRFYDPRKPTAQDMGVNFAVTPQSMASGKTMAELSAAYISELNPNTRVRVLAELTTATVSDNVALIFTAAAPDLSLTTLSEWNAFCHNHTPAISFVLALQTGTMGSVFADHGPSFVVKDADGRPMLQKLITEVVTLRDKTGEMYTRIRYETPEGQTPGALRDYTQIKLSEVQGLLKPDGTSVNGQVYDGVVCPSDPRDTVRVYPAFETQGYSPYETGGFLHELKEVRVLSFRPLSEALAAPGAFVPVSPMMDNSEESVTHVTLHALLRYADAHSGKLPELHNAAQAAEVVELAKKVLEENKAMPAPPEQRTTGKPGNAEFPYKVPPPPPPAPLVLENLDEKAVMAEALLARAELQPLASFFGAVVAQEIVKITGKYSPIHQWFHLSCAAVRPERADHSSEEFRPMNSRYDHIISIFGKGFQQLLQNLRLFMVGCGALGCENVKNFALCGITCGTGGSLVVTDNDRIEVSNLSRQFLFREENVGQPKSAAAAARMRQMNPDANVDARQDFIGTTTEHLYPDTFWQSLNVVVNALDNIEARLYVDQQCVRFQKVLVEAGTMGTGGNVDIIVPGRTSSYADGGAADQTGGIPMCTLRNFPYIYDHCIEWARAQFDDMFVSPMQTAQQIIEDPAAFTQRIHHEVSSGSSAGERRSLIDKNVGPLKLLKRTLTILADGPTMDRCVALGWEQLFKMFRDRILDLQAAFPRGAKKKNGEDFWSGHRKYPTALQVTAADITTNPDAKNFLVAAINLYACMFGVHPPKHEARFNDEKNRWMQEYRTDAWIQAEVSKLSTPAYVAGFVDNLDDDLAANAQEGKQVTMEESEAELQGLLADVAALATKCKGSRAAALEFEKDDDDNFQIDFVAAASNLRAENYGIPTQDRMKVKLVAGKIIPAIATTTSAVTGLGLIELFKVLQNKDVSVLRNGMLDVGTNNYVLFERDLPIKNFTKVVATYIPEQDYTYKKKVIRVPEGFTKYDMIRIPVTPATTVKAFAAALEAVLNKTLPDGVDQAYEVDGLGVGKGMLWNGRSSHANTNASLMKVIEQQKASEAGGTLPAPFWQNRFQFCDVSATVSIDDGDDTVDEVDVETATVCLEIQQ

[3] = target: T2, Aspartate--tRNA(Asp/Asn) ligase (Mycobacterium tuberculosis (strain ATCC 25618 / H37Rv)) (UniProt P9WFW3); test: Assay for Asp RNA synthetase-1 from Mycobacterium tuberculosis; type: functional; conditions: 30 µM; note: in the data most compounds retested in dose-response had high values
T2 sequence (whole entry): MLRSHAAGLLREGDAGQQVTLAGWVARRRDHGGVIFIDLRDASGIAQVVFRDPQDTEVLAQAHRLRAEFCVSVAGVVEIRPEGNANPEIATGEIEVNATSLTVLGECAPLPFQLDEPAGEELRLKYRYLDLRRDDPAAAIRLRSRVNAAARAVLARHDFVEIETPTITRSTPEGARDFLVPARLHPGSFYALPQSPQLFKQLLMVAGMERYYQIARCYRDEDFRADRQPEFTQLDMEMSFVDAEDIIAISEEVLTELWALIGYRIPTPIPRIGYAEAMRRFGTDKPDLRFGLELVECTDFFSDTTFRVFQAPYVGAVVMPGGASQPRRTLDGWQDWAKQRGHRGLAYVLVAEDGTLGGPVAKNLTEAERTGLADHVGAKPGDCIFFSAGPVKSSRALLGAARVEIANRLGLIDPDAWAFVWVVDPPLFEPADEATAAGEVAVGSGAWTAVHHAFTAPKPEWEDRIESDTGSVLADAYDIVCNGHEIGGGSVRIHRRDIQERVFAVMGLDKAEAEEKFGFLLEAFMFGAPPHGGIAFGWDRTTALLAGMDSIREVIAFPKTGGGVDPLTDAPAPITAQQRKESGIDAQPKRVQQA

[4] = target: AMP-activated protein kinase, AMPK (Homo sapiens) (UniProt P54646+O43741+P54619+Q9UGJ0+Q9Y478+Q13131+Q9UGI9); test: AMP-dependent Kinase enzyme assay. An in vitro enzyme assay that detects ADP turnover that is directly proportional to AMPK activity. This uses naive AMPK that is activated during the assay with MK-8722; type: functional; conditions: 30 µM
[5] = target: Sialic acid-binding Ig-like lectin 9 (Homo sapiens) (UniProt Q9Y336); test: Hs-Siglec9 ALPHAscreen SOP 20170721; conditions: 10 µM
Sialic acid-binding Ig-like lectin 9 (Homo sapiens), sequence (Q9Y336 whole entry): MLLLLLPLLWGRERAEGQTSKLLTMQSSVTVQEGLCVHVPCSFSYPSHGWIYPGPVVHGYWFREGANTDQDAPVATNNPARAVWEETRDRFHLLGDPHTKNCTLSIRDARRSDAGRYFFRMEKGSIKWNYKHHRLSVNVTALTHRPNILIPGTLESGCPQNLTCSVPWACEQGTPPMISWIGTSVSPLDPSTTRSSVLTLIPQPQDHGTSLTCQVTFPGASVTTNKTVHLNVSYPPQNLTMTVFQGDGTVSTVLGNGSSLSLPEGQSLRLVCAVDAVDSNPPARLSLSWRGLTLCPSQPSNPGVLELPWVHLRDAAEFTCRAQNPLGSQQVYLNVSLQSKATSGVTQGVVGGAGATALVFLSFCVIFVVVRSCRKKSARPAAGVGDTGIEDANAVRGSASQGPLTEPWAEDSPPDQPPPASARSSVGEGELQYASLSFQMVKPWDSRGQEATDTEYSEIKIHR

Trypanosoma cruzi = test: Trypanosoma cruzi phosphomannomutase and mannose-1-phosphate guanylyltransferase assay; type: functional; conditions: 10 µM
[6] = target: T3, Arginase-2, mitochondrial (Homo sapiens) (UniProt P78540); test: in vitro enzyme assay to detect the production of urea directly proportional to the activity of Arginase II; type: functional; conditions: 33.3 µM; note: in the data most compounds retested in dose-response had high values
T3 sequence (whole entry): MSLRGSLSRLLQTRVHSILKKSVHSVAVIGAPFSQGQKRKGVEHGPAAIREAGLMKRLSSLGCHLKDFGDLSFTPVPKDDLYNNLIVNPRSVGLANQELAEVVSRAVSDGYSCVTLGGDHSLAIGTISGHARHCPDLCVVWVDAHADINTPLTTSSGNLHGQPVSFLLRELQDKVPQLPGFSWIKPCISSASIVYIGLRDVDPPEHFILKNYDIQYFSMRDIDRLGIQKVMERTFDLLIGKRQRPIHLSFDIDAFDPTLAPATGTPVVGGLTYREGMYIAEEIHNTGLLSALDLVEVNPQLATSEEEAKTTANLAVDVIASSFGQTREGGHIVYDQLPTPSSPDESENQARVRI

[7] = target: T4, Proteasome subunit beta (Trypanosoma cruzi) (UniProt O96673); test: Trypanosoma cruzi proteasome chymotrypsin-like activity (TcProtChymo) assay.; note: in the data most compounds retested in dose-response had high values; type: functional; conditions: 9.37 µM
T4 sequence (whole entry): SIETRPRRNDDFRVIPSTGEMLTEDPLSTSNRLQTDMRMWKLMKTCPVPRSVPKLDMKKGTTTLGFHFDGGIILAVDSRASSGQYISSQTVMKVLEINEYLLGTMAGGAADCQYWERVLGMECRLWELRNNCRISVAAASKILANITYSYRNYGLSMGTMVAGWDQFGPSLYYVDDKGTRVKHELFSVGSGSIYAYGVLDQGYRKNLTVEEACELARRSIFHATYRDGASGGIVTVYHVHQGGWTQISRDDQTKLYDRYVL

Homo sapiens = organism: Homo sapiens; test: To identify inhibition of the IFN signalling (Jak-Stat) pathway via expression of an eGFP reporter gene under the control of an IFN-stimulated response element (ISRE) containing MxA promoter.; type: functional; conditions: 30 µM
[8] = target: Shiga toxin 2 (Escherichia coli O157:H7) (UniProt P09385+P09386); test: E. coli 0.157:H7 Shiga Toxin SOP - stx2 screening assay; type: functional; conditions: 30 µM
[9] = target: T5, Tyrosyl-tRNA synthetase, putative (Trypanosoma cruzi (strain CL Brener)) (UniProt Q4DSP6); test: Trypanosoma cruzi tyrosyl tRNA synthetase (TcYRS) _High Tyrosine SOP; type: functional; conditions: 30 µM; note: in the data most compounds retested in dose-response had high values
T5 sequence (whole entry): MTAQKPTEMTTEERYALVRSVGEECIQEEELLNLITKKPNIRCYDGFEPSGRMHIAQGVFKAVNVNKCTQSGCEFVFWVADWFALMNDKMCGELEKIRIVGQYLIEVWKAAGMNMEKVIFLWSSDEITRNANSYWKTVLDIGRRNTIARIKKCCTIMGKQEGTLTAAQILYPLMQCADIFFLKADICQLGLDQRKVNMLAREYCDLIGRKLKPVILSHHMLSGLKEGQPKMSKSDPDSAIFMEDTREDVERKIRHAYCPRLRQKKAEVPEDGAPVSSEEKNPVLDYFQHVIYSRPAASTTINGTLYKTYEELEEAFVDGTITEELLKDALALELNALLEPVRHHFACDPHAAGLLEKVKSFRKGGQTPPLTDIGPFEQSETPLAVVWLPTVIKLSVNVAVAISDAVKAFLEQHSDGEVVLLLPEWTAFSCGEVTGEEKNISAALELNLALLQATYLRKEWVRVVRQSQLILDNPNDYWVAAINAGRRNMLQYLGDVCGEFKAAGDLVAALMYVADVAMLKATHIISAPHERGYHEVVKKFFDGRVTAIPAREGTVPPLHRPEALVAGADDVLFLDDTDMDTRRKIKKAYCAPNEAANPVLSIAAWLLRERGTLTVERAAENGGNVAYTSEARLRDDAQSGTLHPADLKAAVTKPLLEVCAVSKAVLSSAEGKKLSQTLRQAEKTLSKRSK

[10] = target: T5, Tyrosyl-tRNA synthetase, putative (Trypanosoma cruzi (strain CL Brener)); test: Trypanosoma cruzi tyrosyl tRNA synthetase (TcYRS) SOP; type: functional; conditions: 30 µM
[11] = target: Chromo domain-containing protein 1 (Saccharomyces cerevisiae (strain ATCC 204508 / S288c) (Baker's yeast)) (UniProt P32657); test: ScCHD-1 Enzyme Inhibition Assay; type: functional; conditions: 30 µM; note: in the data most compounds retested in dose-response had high values
Chromo domain-containing protein 1 (Saccharomyces cerevisiae (strain ATCC 204508 / S288c) (Baker's yeast)), sequence (P32657 whole entry, the tested form may be a part): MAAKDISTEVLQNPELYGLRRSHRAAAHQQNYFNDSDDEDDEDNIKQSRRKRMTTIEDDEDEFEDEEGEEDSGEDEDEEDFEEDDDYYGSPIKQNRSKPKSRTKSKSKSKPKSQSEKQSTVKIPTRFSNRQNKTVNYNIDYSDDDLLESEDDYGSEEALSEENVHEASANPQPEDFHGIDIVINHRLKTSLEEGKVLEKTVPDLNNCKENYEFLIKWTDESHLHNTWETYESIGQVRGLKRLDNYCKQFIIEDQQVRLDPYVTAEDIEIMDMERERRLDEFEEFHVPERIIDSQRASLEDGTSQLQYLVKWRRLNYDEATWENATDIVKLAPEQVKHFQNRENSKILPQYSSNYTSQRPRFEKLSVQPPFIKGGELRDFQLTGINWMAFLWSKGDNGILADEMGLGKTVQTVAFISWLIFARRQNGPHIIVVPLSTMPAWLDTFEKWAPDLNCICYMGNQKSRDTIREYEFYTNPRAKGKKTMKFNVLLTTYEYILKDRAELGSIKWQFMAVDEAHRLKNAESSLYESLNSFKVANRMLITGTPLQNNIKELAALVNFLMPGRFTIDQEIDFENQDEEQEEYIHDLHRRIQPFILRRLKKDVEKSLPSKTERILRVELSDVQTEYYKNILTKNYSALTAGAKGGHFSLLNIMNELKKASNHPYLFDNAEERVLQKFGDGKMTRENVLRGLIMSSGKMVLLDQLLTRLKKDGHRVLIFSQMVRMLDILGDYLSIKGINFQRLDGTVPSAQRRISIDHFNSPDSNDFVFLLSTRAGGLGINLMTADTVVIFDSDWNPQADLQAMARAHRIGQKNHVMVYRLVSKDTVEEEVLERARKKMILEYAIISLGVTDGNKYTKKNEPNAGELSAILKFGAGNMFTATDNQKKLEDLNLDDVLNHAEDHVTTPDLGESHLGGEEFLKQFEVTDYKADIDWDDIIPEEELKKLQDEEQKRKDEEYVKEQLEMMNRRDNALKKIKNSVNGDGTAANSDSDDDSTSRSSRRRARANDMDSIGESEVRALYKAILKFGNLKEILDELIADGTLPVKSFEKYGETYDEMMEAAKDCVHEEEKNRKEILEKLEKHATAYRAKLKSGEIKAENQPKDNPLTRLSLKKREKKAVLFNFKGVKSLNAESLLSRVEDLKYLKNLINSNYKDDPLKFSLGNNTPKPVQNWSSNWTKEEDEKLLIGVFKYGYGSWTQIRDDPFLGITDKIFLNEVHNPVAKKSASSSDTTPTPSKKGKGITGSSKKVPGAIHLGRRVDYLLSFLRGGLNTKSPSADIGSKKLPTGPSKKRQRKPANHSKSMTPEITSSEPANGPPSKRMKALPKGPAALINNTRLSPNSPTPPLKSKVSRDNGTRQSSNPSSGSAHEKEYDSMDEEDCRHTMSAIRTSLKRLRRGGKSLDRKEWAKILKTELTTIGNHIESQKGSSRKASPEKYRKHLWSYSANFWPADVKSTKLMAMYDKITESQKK

SMILES	Percent Effect [1] [%]	Percent Effect [2] [%]	Percent Effect [3] [%]	Percent Effect [4] [%]	Percent Effect [5] [%]	Percent Effect (Trypanosoma cruzi) [%]	Percent Effect [6] [%]	Percent Effect [7] [%]	Percent Effect (Homo sapiens) [%]	Percent Effect [8] [%]	Percent Effect [9] [%]	Percent Effect [10] [%]	Percent Effect [11] [%]
COc1ccc(C2SCC(=O)Nc3ccsc32)cc1 (configuration not stated)	-5.35	-12	4.36	29	5.11	-5.5	1.94	13.9	30.7	-15.2	10.6	2.56	11.2
c1cc(COC[C@@H]2CCC[C@@]23CNCCO3)ccn1	-6.97	8.11	4.08	91.3	-11.6	-6.94	-3.5	10.7	2.47	-12.9	-3.24	0	-2.52
COc1cc(CNCC(O)c2ccc(C)cc2)cc2c1OCCO2 (configuration not stated)	-5.58	24.3	-2.36	11	14.6	2.32	-3.88	16.3	8.18	-34.2	6.93	18.3	-6.66
COc1ncccc1CN1C[C@@H]2COC[C@]2(COCC2CC2)C1	-2.06	1.33	0.116	0.466	5.34	-9.23	24.5	14.4	2.6	-25.1	6.35	2.56	-9.86
Cc1c(CC(=O)N2CCN(CC(F)(F)F)CC2)nnn1-c1ccccc1	-3.34	10.4	12.8	-2.43	2.86	-2.65	2.76	10.8	11.9	-45.5	4.3	8.64	-1.92
O=C(c1ccnnc1)N1C[C@@H]2OCCN(CCN3CCCC3)[C@@H]2C1	3.18	0	0.474	-5.06	4.92	-2.64	-1.59	12.7	-3.96	-4.98	6.49	2.56	6.02
COCC(=O)NC(C)Cc1cccc(OC)c1 (configuration not stated)	-1.72	13.2	-2.52	3.57	6.63	6.77	-0.383	11.5	8.48	24.3	10.3	21.9	-8.88
O=C1[C@H]2CN(Cc3cccs3)C[C@H]2CN1c1cncnc1	-5.75	2.6	-7.76	1.57	4.28	-3.25	-8.28	9.65	7.38	-49.4	2.15	1.24	1.9
O=C(c1cscn1)N1CCN2C[C@H](OCc3cccnc3)C[C@H]2C1	4.53	16	2.54	2.68	-10.9	-9.05	6.76	12.1	0.411	-22.2	5.32	3.85	1.28
